FPR binder: human FPR ligands by binding competition, primary screen, cell-based, FPRL1 counter-screen, flow cytometry | fMet-Leu-Phe receptor (Homo sapiens), P21462 | FPR-expressing cells, fluorescent ligand binding | inhibition, % (test concentration not listed) | 24,000 compounds, 0.74% hits | AID 440, 2006;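 note: 0% = buffer wells and 100% = receptor blocker peptide wells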
Jurkat autofluor: compound autofluorescence on Jurkat cells, primary screen, artefact control for VLA-4 allosteric ligand project, cell-based, flow cytometry. fluorescence ratio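 (tested at 10 µM compound in the well)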. AID 576, 2007. 24,000 compounds, 0.61% hits. hits give high values; 1 = vehicle-only cell background;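 active = fluorescence ratio above 2.44, which is 1 plus 3 SD of all ratios; inconclusive = signal too bright to measure linearly, ratio around 10 or more; inactive = fluorescence ratio below 2.44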;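 note: green fluorescence of cells measured with 488 nm excitation and 530 nm emission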
FPRL1 binder: human FPRL1 ligands by binding competition, primary screen, cell-based, FPR counter-screen, flow cytometry. N-formyl peptide receptor 2 (Homo sapiens), P25090. FPRL1-expressing cells, fluorescent ligand binding inhibition. inhibition, % (test concentration not listed). 24,000 compounds, 0.3% hits;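 note: 0% = buffer alone and 100% = receptor blocker peptide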
Target sequence (P25090 whole entry, looked up): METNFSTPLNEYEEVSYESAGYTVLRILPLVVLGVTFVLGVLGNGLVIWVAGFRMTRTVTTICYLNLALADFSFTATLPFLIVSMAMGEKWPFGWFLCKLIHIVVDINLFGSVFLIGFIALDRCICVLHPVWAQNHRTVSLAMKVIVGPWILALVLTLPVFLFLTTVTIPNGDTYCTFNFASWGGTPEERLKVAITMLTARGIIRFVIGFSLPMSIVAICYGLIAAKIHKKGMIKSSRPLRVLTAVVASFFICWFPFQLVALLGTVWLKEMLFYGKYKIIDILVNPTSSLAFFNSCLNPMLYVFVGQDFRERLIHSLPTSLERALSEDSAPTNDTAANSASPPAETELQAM
VLA-4 agonist: enhancers of LDV-FITC binding to VLA-4 integrin, primary screen, Jurkat cells, flow cytometry. 24,000 tested, under 10 active. AID 528, 2006. Integrin alpha-4 (Homo sapiens), P13612. activation, % at 10 µM (by protocol);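 active = fluorescent ligand binding to cells raised by more than 40% of the manganese-induced maximum; inconclusive = compound's own fluorescence above 85% of the ligand control signal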;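 note: 0% = ligand binding without compound and 100% = manganese-stimulated maximal binding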
26S disassembly: inhibitors of ATP-driven 26S proteasome dissociation, primary screen, biochemical, bead-based flow cytometry, GFP-tagged proteasome | AID 751, 2007 | 24,000 compounds, 0.2% hits | inhibition of disassembly, % (concentration not given with the values) | anti-FLAG beads, GFP-proteasome disassembly;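 active = inhibition of disassembly above about 33%, limit read from the data; inconclusive = likely self-fluorescent, control bead median signal at least 40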;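 note: plate controls were ATP control with full disassembly for no effect and ATP-gamma-S intact proteasomes for full effect; higher percent means more bead fluorescence retained so stronger block of disassembly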
VLA-4 antagonist: inhibitors of LDV-FITC binding to Mn2+-activated VLA-4, primary screen, Jurkat cells; LDV-FITC binding with Mn2+, flow cytometry; 100% = Mn2+-driven binding gain fully reversed; inhibition, % at 10 µM (by protocol); 24,000 compounds, 0.2% hits; AID 529, 2006;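 active = inhibition above 50%; inconclusive = compound itself fluorescent, judged against control cell fluorescence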;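 note: 0% = Mn2+ stimulated cells lacking compound and 100% = ligand binding without Mn2+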
* marks the source's active call; other numbers are inactive results. Sampled rows, rich in hits. Any-hit rate of the full collection: about 1.9%. Cut-off read from the data, not from the text of the source, unless noted: active = inhibition above about 30%; inconclusive = no clear call, values can overlap the other calls; inactive = below that.

COc1cccc(C2C=C(c3cccs3)Nc3ncnn32)c1OC (centres undefined) was read as FPR binder 4, Jurkat autofluor 1.1, FPRL1 binder -4, VLA-4 agonist -1, 26S disassembly 1 and VLA-4 antagonist 17.
Screening Cc1ccc(-n2c(SCC(=O)Nc3nccs3)nc3c(c2=O)SCC3)cc1 returned FPR binder 2, Jurkat autofluor 1, FPRL1 binder 1, VLA-4 agonist -2, 26S disassembly 1 and VLA-4 antagonist 8.
COc1cc(C2C(C(=O)c3ccco3)=C(O)C(=O)N2Cc2cccnc2)cc(OC)c1OC (centres undefined) was read as FPR binder -1 and FPRL1 binder 2.
Cc1cc(C)cc(-n2cc3c(=O)n(C)c(=O)n(C)c3c2)c1 was read as FPR binder 32*, Jurkat autofluor 1, FPRL1 binder 24, VLA-4 agonist -5, 26S disassembly 0 and VLA-4 antagonist -13.
For CCOC(=O)N1CCN(c2cc(NCCC(=O)O)c3c4c(onc24)-c2ccccc2C3=O)CC1 the results were FPR binder 32*, Jurkat autofluor 4.6*, FPRL1 binder 61*, VLA-4 agonist inconclusive, 26S disassembly -3 and VLA-4 antagonist inconclusive.
COc1ccc(C2C=C(c3ccc(Br)s3)Nc3ncnn32)cc1OC (centres undefined) was read as FPR binder -9, Jurkat autofluor 3.3*, FPRL1 binder -8, VLA-4 agonist inconclusive, 26S disassembly 4 and VLA-4 antagonist inconclusive.
Screening COc1ccc(OC)c(C(=O)c2nc3c(n2O)CCCCC3)c1 returned FPR binder 54*, Jurkat autofluor 1.1, FPRL1 binder 52*, VLA-4 agonist -6, 26S disassembly 1 and VLA-4 antagonist 2.
Screening CC(C)CN(CC(C)C)C(=O)CS(=O)(=O)Cc1ccccc1 returned FPR binder 63*, Jurkat autofluor 1, FPRL1 binder -3, VLA-4 agonist 3, 26S disassembly 1 and VLA-4 antagonist -8.
For Cc1cc(C)cc(-n2nnc(C(=O)NCc3ccccc3Cl)c2N)c1 the results were FPR binder -1, Jurkat autofluor 2.8*, FPRL1 binder 8, VLA-4 agonist inconclusive, 26S disassembly 0 and VLA-4 antagonist inconclusive.
`Cc1ccc(C(=O)C2=C(O)C(=O)N(Cc3ccccc3)C2c2cccnc2)o1` (centres undefined) gave FPR binder 32* and FPRL1 binder -3.
Screening CCOC(=O)Cn1c(=O)oc2cc(S(=O)(=O)Nc3cccc(C)c3)ccc21 returned FPR binder -6, Jurkat autofluor 1.4, FPRL1 binder 7, VLA-4 agonist inconclusive, 26S disassembly 1 and VLA-4 antagonist inconclusive.
Screening CCOC(=O)Cn1c(=O)oc2cc(S(=O)(=O)Nc3cc(OCC)ccc3OCC)ccc21 returned FPR binder -6, Jurkat autofluor 1.4, FPRL1 binder -6, VLA-4 agonist inconclusive, 26S disassembly 1 and VLA-4 antagonist inconclusive.
O=C(NC(C(=O)c1ccccc1)N1CCOCC1)c1cccs1 (centres undefined) was read as FPR binder -6, Jurkat autofluor 1, FPRL1 binder -1, VLA-4 agonist 2, 26S disassembly -1 and VLA-4 antagonist -20.
Cc1ccc(NC(=O)C2CCCN(S(=O)(=O)c3cccs3)C2)cc1 (centres undefined) was read as FPR binder -5, Jurkat autofluor 1.1, FPRL1 binder 11, VLA-4 agonist -13, 26S disassembly -1 and VLA-4 antagonist 68*.
Screening COCCN1C(=O)C(O)=C(C(=O)c2ccco2)C1c1cccc(Oc2ccccc2)c1 (centres undefined) returned FPR binder 72* and FPRL1 binder -5.
For COc1ccccc1CNC(=O)C1CC(=O)N(C2CCCC2)C1 (centres undefined) the results were FPR binder 1, Jurkat autofluor 1, FPRL1 binder 2, VLA-4 agonist -3, 26S disassembly 0 and VLA-4 antagonist 15.

Screens from PubChem.
